Data on five compounds can be found in PubChem BioAssay (NCATS).

Inconclusive results are not listed. A call without a number means that no potency is given here. Calls of active or inactive are those of the source. Calls come from the whole dose curve; as a rule, active = well fitted activation curve with a large enough effect; inconclusive = small, poorly fitted or top-dose-only effect; inactive = flat fitted curve, though single readings scatter.

The nature of the assay: Primary redox qHTS assay for identification of artifact compounds. (AID 1845223). Particulars: Amplex Red/HRP redox cycling with DTT, fluorescence; series mostly up to 53.8 µM. In outline:
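Redox-cycling detection via DTT (250 uM final) oxidation coupled to Amplex Red (25 uM)/HRP (250 mU/mL) in HBSS. 15 min preincubation plus 30 min after DTT, room temperature. Ex/Em 525/598 nm; 4-parameter Hill fit against DMSO and 10 uM DA3003.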
For the compound `CC(=O)Nc1cccc(Nc2ncnc(N3CCC(OCc4ccc(OC(F)(F)F)cc4)CC3)n2)c1C`, the Potency result was “inactive”.
With `CC(C)(O)C1CC(=O)C2(C)C(CCC3(C)C(c4ccoc4)OC(=O)C4OC432)C12CCC(=O)OC2` (stereo not given) the entry was “inactive”; with `CCNC(=O)N1CCCN(c2ccc(C(=O)NCCc3ccc(Cl)cc3Cl)cc2NC(=O)c2cccc(Cl)c2)CC1`, “inactive”.
The value for `O=S(=O)(NCc1cccc2ccccc12)c1cc(Cl)c(Oc2cccc(N3CCNCC3)c2)s1` was “inactive”; that for `O=C(NCCN1CCOCC1)c1cc2c(Oc3ccc(NC(=O)C4(C(=O)Nc5ccc(F)cc5)CC4)cc3)ccnc2[nH]1` was “inactive”.
